Compound activity (PubChem)
Akt phos inh: HTS Assay for Inhibitors of Akt Phophorylation: Primary Screen; Neuro2A IGF-stimulated pAkt S473 HTRF, 20 min; hits give low values; activity change, % for hits at 50 µM; 360,000 compounds, 0.32% hits; AID 651550, 2012; in the data active = activity change below about -80%; inconclusive = mostly about -51% to -80%; note: % is set by controls: 0 for no effect and ±100 for the full control effect
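Neuro2A cells (4,500/well, DMEM with 0.5% FBS) were treated with compound at a single 50 µM final concentration, stimulated with 6 nM IGF for 20 min at 37 °C, and lysed. Phospho-Akt Ser473 was read by HTRF as 665/615 ratio ×10^4.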
IDH1 R132H inh: qHTS for Inhibitors of mutant isocitrate dehydrogenase 1 (IDH1): qHTS; Isocitrate dehydrogenase [NADP] cytoplasmic (Homo sapiens), O75874; IDH1-R132H enzyme, NADPH consumption, diaphorase/resazurin fluorescence; Potency, µM (doses to about 76.6 µM), for inactives: at the top dose activity change, negative = inhibition, hits mostly inhibitors; 390,000 compounds, 0.093% hits; note: potency is the fitted concentration of half-maximal effect; % is set by controls: 0 for no effect and ±100 for the full control effect; nearly all actives have a fitted effect of over 65% in size
Target sequence (O75874 whole entry R132H, stated change not applied): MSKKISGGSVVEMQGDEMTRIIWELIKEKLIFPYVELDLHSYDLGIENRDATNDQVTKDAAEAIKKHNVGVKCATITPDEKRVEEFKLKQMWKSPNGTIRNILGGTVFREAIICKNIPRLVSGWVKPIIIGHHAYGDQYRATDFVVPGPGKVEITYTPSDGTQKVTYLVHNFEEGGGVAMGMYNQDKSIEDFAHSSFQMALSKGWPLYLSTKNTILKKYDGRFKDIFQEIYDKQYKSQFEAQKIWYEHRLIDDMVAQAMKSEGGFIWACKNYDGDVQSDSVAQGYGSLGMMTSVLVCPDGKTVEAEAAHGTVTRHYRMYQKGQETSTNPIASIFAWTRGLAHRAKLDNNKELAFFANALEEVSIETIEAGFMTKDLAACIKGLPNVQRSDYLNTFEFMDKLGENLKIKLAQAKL
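IDH1-R132H (0.5 ug/mL dispensed) in pH 7.5 Tris buffer was preincubated 30 min with compound, then given a substrate mix of 0.016 mM NADPH and 2 mM alpha-KG for 80 min at room temperature; remaining NADPH was read by diaphorase/resazurin fluorescence.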
Glioma ERSR ind: qHTS for Inducers of the Endoplasmic Reticulum Stress Response (ERSR) in Human Glioma: qHTS. Potency, µM, for inactives: at the highest dose activation, usual class: activators. 420,000 compounds, 0.02% hits. AID 602332, 2012. U87-MG GRP78 promoter luciferase reporter, 16 h; note: potency is the fitted concentration of half-maximal effect; series mostly up to about 76 µM; % of control where 0% means no effect; nearly all actives have a fitted effect of over 35% in size
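Stably transfected U87-MG human glioma cells carrying a GRP78-based luminescent sensor were seeded at 1000 cells/well, pin-dosed with compounds and incubated 16 h. Luciferase reagent was then added, and end-point luminescence was read after 10 min at room temperature.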
GLS inh: qHTS for Inhibitors of Glutaminase (GLS); Glutaminase kidney isoform, mitochondrial (Homo sapiens), O94925; GLS enzymatic activity, qHTS titration; Potency, µM (doses to about 45.5 µM), for inactives: top-dose activity change, negative = inhibition, actives largely listed as inhibitors; 410,000 compounds, 0.21% hits; note: potency is the fitted concentration of half-maximal effect; % is set by controls: 0 for no effect and ±100 for the full control effect
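Assay buffer: 45 mM KH2PO4 pH 8.2, 0.02% Tween-20. hKGA acts on L-glutamine (1 mM solution added); product glutamate is reported by an oxidase/peroxidase Amplex Red coupling, with fluorescence taken at baseline and 30 min.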
CCT modulator: High-Throughput Screening for Modulators of Cytosolic Chaperonin Activity; purified chaperonin ATPase assay, HTRF ADP detection, 30 min; activity change, % (no concentration beside the values), hits read low; 360,000 compounds, 0.3% hits; AID 651819, 2012; in the data active = activity change below about -30%; note: % is set by controls: 0 for no effect and ±100 for the full control effect
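ATPase activity: ADP formed was measured by HTRF Transcreener (665/615 nm ratio) after 30 min at 37 deg C with 10 uM ATP. Compounds screened at one 76 uM concentration against 40 or 20 nM TRiC in Tris pH 7.4/KCl/MgCl2/DTT buffer.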
MmCpn inh: Inhibitors of TCP-1 ring complex (TRiC) of Methanococcus maripaludis (MmCpn): qHTS | Chaperonin Mm-Cpn (Methanococcus maripaludis) | purified Mm-Cpn ATPase, ADP Transcreener TR-FRET | Potency, µM (top dose mostly 76.9 µM), without a hit: at the highest dose activity, negative = inhibition, usual class: inhibitors | 330,000 compounds, 0.031% hits; note: potency is the fitted concentration of half-maximal effect; % is set by controls: 0 for no effect and ±100 for the full control effect; nearly all actives have a fitted effect of over 80% in size
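Inhibition of chaperonin ATP hydrolysis is measured as reduced ADP production, detected by competitive TR-FRET in which signal falls with ADP. Final enzyme 25 nM and ATP 10 uM, reacted 30 min at 37°C.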
IDH1 autofl: qHTS for Inhibitors of mutant isocitrate dehydrogenase 1 (IDH1): Cherrypicks Autofluorescence Interference. 750 tested, under 10 active. Resorufin detection reagent fluorescence interference, cell-free. inhibition of signal, % at 51.2 µM. shares compounds with IDH1 R132H inh;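 note: 0% = wells with normal resorufin and full inhibition = wells lacking resorufin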
WT IDH1 inh: qHTS for Inhibitors of mutant isocitrate dehydrogenase 1 (IDH1): Cherrypicks in WT IDH1; shares compounds with IDH1 R132H inh; WT IDH1 enzyme, NADPH diaphorase/resazurin fluorescence; Potency, µM (highest dose often 115 µM), without a hit: at the highest dose activity change, negative = inhibition, usual class: inhibitors; 750 compounds, 9% hits; AID 623995, 2012;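 note: potency is the fitted concentration of half-maximal effect; 0% = full WT IDH1 enzyme control and full inhibition = no enzyme wells; nearly all actives have a fitted effect of over 55% in size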
Target sequence (O75874 whole entry, looked up): as the sequence (O75874 whole entry R132H, stated change not applied) above, with H132R counted along it
IDH1 R132H conf: qHTS for Inhibitors of mutant isocitrate dehydrogenase 1 (IDH1): Confirmation of Cherrypicks; Potency, µM (doses to about 76.6 µM), for the others: at the top dose activity change, negative = inhibition, hits mostly inhibitors; 750 compounds, 83% hits; AID 624002, 2012; IDH1 R132H enzyme, NADPH diaphorase/resazurin fluorescence; shares compounds with IDH1 R132H inh; note: potency is the fitted concentration of half-maximal effect; nearly all actives have a fitted effect of over 50% in size
Starred values were filed as active, the others as inactive; i = inactive; ? = inconclusive; nt = not tested or not shown. Most compounds without a hit are left out; they make up all but 0.85% or so of the library. Unless noted, calls come from the whole dose curve; as a rule, active = well fitted curve in the direction sought with a large enough effect; inconclusive = small, poorly fitted or top-dose-only effect, or another doubt; inactive = no such curve, though single readings can be large; an effect the other way counts as inactive or inconclusive.

SMILES	Akt phos inh	IDH1 R132H inh	Glioma ERSR ind	GLS inh	CCT modulator	MmCpn inh	IDH1 autofl	WT IDH1 inh	IDH1 R132H conf
Cc1cc(C(=O)NCC2CCC3(CCN(Cc4ccc(-c5ccccc5)cc4)CC3)O2)n(C)n1 (configuration not stated)	nt	nt	-4%	nt	nt	nt	nt	nt	nt
COc1c(OC(C)=O)ccc(/C=C/c2ccc3ccccc3n2)c1[N+](=O)[O-]	i	?	6%	4%	0	0%	-15	2%	32µM*
COCc1ccc(-c2c(-c3ccc(OC)cc3)oc(=O)c3cc(OC)c(OC)cc23)cc1	i	32µM*	-3%	1%	2	1%	-5	-4%	10µM*
O=C(O)CN(c1ccccc1)C1SC(=O)NC1=O (configuration not stated)	i	-4%	-6%	23%	-2	nt	nt	nt	nt
Cc1ccc(C(C(=O)NC2CCCCC2)N(C(=O)Cc2c[nH]c3ccccc23)c2ccccc2)o1 (configuration not stated)	i	?	1%	0%	0	1%	-9	-12%	7.1µM*
Brc1ccc2c(c1)C(c1cccs1)=NNC(c1cccnc1)=N2	?	29µM*	-5%	-2%	-3	-6%	-10	-4%	22µM*
CCC1CN(CCNC(=O)c2cn3cc(C)ccc3n2)Cc2cc(OC)ccc2O1 (configuration not stated)	nt	nt	3%	nt	nt	nt	nt	nt	nt
CCN(CC)S(=O)(=O)c1cccc(C(=O)Nc2ccc(Cl)cn2)c1	i	0%	-7%	5%	1	0%	nt	nt	nt
CC1CCCCN1CCNC(=O)C1CCCN(S(=O)(=O)c2cccc3nsnc23)C1 (configuration not stated)	i	3%	-5%	4%	1	2%	nt	nt	nt
Cn1nc(C(=O)OCC(=O)NCc2ccc(Cl)cc2)c2ccccc2c1=O	i	0%	-4%	14%	0	-20%	nt	nt	nt
CCCn1c(N)c(C(=O)CSc2nc3ccccc3n2CCC#N)c(=O)n(C)c1=O	i	4%	1%	2%	1	-8%	nt	nt	nt
COc1ccc2c(c1)CCc1cnc(-n3ncc(C(=O)N4CCN(CCO)CC4)c3C3CC3)nc1-2	nt	nt	0%	nt	nt	nt	nt	nt	nt
Nc1c(S(=O)(=O)O)cc(NC(=O)c2ccccc2)c2c1C(=O)c1ccccc1C2=O	i	?	-7%	?	0	-8%	-14	28µM*	14µM*
CCOCCCN1C(=O)c2[nH]nc(-c3ccccc3O)c2C1c1ccc(CC)cc1 (configuration not stated)	nt	?	-5%	24%	nt	nt	-2	-7%	?
CC(=O)Nc1ccc(NC(=O)c2ccc(NS(=O)(=O)c3cc(C(C)(C)C)cc(C)c3C)cc2)cc1	i	-11%	-3%	1%	-1	-3%	nt	nt	nt
O=C(CCl)N1CCN(S(=O)(=O)c2ccc3c(c2)CCC3)CC1	i	46µM*	-15%	9%	-1	0%	-6	-24%	28µM*
Cc1ccc(Sc2ccc(NC(=O)CCl)cc2)c(C)c1	i	52µM*	?	0%	-7	2%	3	?	45µM*
c1cn2cc(-c3ccc4c(c3)OCO4)nc2s1	nt	23µM*	1%	nt	-63*	2%	-4	141%	50µM*
CC(=O)c1cccc(N(C(=O)c2ccco2)C(C(=O)NC2CCCCC2)c2ccc(C)o2)c1 (configuration not stated)	i	?	-4%	-1%	0	1%	1	1%	40µM*
CCCCCn1c(=N)c(S(=O)(=O)c2ccccc2)cc2c(=O)n3ccccc3nc21	nt	20µM*	-2%	-4%	nt	nt	2	5%	7.9µM*
O=C(NC1CCCCC1)N(Cc1ccc(F)cc1)Cc1nc2ccccc2c(=O)[nH]1	i	?	-4%	-1%	-2	-1%	0	10%	28µM*
CCOc1ccc(NC(=O)c2c[nH]n3c(=O)cc(C4CCN(C(=O)OC(C)(C)C)CC4)nc23)cc1	i	52µM*	3%	3%	0	-1%	-13	50µM*	25µM*
CC1CCN(Cc2cnc(Cl)s2)CC1	i	-2%	1%	-9%	-1	-2%	nt	nt	nt
CC/C(=C\C1CCCCC1)C(NP(=O)(c1ccccc1)c1ccccc1)c1ccccc1 (configuration not stated)	i	28µM*	5%	1%	2	0%	-7	1%	22µM*
CCn1c2ccccc2c2cc(C3C(C#N)=C(N)Oc4n[nH]c(COC)c43)ccc21 (configuration not stated)	nt	52µM*	-1%	0%	-2	1%	4	-4%	20µM*
Cc1c(C(=O)NCCC2CCCN2C)cnn1-c1nccc(-c2ccccc2F)n1 (configuration not stated)	nt	nt	-3%	nt	nt	nt	nt	nt	nt
COc1ccc(NC(=O)CCS(=O)(=O)c2cccc3nonc23)cc1	i	11%	5%	6%	1	0%	nt	nt	nt
